Reference: PubChem BioAssay (NCATS)
Unmarked numbers belong to inactive results. Records with an inconclusive call do not appear. The source made the active and inactive calls. Unless noted, calls come from the whole dose curve; as a rule, active = well fitted curve in either direction with a large enough effect (not every such curve was filed as active); inconclusive = small, poorly fitted or top-dose-only effect, or another doubt; inactive = flat fitted curve, though single readings scatter.

What was measured:
[1] = AP1 Signaling Pathway (AID 357); details: ME-180 AP-1-bla reporter, EGF-induced, beta-lactamase ratio, 5 h; at 17.2 µM (top of the series) unless noted;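 note: ME-180 reporter cells stimulated with EGF at its EC50 level; % is set by controls: 0 for no effect and ±100 for the full control effect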
Summary of the method: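 Read-out was the 460nm/530nm emission ratio (excitation 405nm) after CCF4 loading for 2.5 hours at room temperature. Cells carried an AP-1-driven beta-lactamase reporter, were stimulated with EC50 EGF plus compound for 5 hours, and AC50 values came from titrations.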

[2] = NFAT Signaling Pathway (AID 444); details: Jurkat NFAT-bla M1, carbachol, beta-lactamase ratio, 5 h; at 17.2 µM (top of the series) unless noted;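 note: carbachol stimulus at about its EC50 of 1 µM final; % is set by controls: 0 for no effect and ±100 for the full control effect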
Summary of the method: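 Read-out: CCF4 FRET ratio (460 nm/530 nm) after 1 h RT dye loading, used for %activity and AC50 from titration series. Cells: Jurkat NFAT-β-lactamase/M1 line, treated with compound plus 1 uM carbachol for 5 h, 37 °C.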

[3] = Stat Signaling Pathway (AID 446); details: ME-180 SIE beta-lactamase reporter, IL-6 stimulated, 5 h; at 17.2 µM (top of the series) unless noted;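 note: ME-180 cervical cancer cells given 40 pM IL-6 alongside compound; SIE-controlled beta-lactamase reporter measured as 460/530 nm FRET emission ratio; % is set by controls: 0 for no effect and ±100 for the full control effect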
Summary of the method: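 Reporter line: ME-180 cervical carcinoma, SIE-beta-lactamase. Treatment: compound with 40 pM IL-6, 5 hrs, 37 C, in low-serum OPTI-MEM with 10 mM HEPES pH 7.3. Detection: 460/530 nm fluorescence.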

[4] = target: Glucocorticoid receptor (Homo sapiens) (UniProt P04150); experiment: GR-GFP Redistribution (AID 450;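 active = compounds whose dose series gives a full or clear partial fitted curve of increased nuclear translocation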; note: potency is the fitted concentration of half-maximal effect)
Sequence of Glucocorticoid receptor (Homo sapiens) (P04150 whole entry, looked up): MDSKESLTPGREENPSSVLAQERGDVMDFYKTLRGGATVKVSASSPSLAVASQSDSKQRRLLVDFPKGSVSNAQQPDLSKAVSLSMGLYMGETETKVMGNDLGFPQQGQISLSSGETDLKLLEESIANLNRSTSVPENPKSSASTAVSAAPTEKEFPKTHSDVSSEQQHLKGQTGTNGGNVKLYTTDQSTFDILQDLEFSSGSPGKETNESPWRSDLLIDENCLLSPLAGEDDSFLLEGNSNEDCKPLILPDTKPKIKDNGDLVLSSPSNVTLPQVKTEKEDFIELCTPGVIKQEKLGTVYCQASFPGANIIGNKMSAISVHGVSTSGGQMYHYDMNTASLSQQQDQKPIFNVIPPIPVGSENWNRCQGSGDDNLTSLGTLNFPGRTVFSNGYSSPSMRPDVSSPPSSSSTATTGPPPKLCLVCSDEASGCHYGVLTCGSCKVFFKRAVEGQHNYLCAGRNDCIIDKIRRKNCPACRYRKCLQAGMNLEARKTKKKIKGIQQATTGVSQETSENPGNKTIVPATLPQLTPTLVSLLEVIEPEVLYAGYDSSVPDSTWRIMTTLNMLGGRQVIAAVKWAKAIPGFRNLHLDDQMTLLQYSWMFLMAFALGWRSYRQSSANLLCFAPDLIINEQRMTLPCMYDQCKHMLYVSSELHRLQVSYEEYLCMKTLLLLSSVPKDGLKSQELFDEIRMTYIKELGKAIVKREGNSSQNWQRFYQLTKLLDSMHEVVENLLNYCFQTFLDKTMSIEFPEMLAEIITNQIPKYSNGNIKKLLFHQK

SMILES | activity change, negative = inhibition [1] [%] | activity change, negative = inhibition [2] | activity, negative = inhibition [3] [%] | Potency [4] [µM]
COc1ccccc1OCC(=O)Nc1ccc(S(=O)(=O)Nc2cc(C)nc(C)n2)cc1 | -4.5 | -9.32% | -5.19 | > 20.6
CC(C)CN1C(=O)c2ccc(C(=O)Nc3ccccn3)cc2C1=O | -5.2 | 27.9% | 4.97 | > 20.6
CN1C(=O)CC(N2CCN(c3ccc(Cl)c(Cl)c3)CC2)C1=O (stereo not given) | 17.6 | 16.8% | 0.709 | > 20.6
CN1C(=O)c2c(sc3c2CCCC3)NC1c1ccccc1O (stereo not given) | -12.2 | -10.9% | -25.9 | > 20.6
CC1(C)Cc2c(sc3nc(SCC(=O)NCc4ccco4)n(-c4ccccc4)c(=O)c23)CS1 | -19.4 | -13.9% | -26.5 | > 20.6
CCOC(=O)CSc1nc2ccccc2c(=O)n1C | -12.5 | -11.5% | 1.58 | > 20.6
Cc1nccn1-c1cc(C(C)C)c(C#N)c2nc3ccccc3n12 | 0.38 | -0.783% | -0.277 | > 20.6
COCCOCCOCCC(=O)NC1CC2CCC1(C)C2(C)C (stereo not given) | 13.7 | 0.73% | -0.452 | > 20.6
COc1ccc(C2=Nn3c(nnc3-c3cccnc3)SC2)cc1OC | -11.2 | -23% | -17.6 | > 20.6
CCc1nc(N2CCN(C(=O)c3ccccc3)CC2)c(C#N)c2c1COC(C)(C)C2 | -17.6 | 21.3% | -14 | > 20.6
Cc1nc2c(=O)n(C)c(=O)[nH]c2n1Cc1ccccc1 | 10.3 | 14.6% | -0.854 | > 20.6
Cc1cccc(C)c1OCC(O)CNS(=O)(=O)c1ccccc1C(=O)N1CCOCC1 (stereo not given) | -8.76 | 9% | 3.91 | > 20.6
COc1ccc2c(c1)[nH]c1c(=O)n(CC3CCCO3)cnc12 (stereo not given) | -4.81 | 16.4% | 2.17 | > 20.6
Cc1nc2c(c(=O)n1CC1CCCO1)c1nc3ccccc3nc1n2CCC(C)C (stereo not given) | 6.32 | -6.4% | -12.2 | > 20.6
CCOC(=O)NC(Nc1sc2c(c1C(N)=O)CCCC2)(C(=O)OCC)C(F)(F)F (stereo not given) | -6.03 | -0.536% | -7.59 | > 20.6
COc1ccc(N2C(=O)CC(N(Cc3ccc(S(N)(=O)=O)cc3)C(C)=O)C2=O)cc1 (stereo not given) | 5.04 | -2.46% | 2.66 | > 20.6
CCOc1ccc(C2/C(=C(/O)c3ccc(OC)cc3)C(=O)C(=O)N2c2cc(C)on2)cc1OC (stereo not given) | -11.1 | -0.187% | -9.83 | > 20.6
CC1(C)CC(=O)C2=C(C1)N(Cc1ccco1)C(=O)C2(NC(=O)c1cccnc1)C(F)(F)F (stereo not given) | -3.2 | -3.77% | -9.45 | > 20.6
Cc1cc(=O)oc(C)c1C(=O)NCC1CCCO1 (stereo not given) | 2.9 | -0.802% | 1.38 | > 20.6
COc1ccccc1N1CCN(C(=O)c2c(C)cc(=O)oc2C)CC1 | 10.3 | -1.71% | 6.24 | > 20.6
Cn1c(N2CCN(c3ccccn3)CC2)nc2c1c(=O)n(Cc1ccccc1Cl)c(=O)n2C | 4.27 | 8.29% | -8.44 | > 20.6
O=C(O)C(O)c1ccco1 (stereo not given) | -5.38 | -2.98% | 1.78 | > 20.6
COC(=O)CSc1nc(N)nc(C)c1Br | 5.47 | 1.04% | 2.44 | > 20.6
COc1ccc(/C(O)=C2/C(=O)C(=O)N(CCN3CCOCC3)C2c2ccccn2)cc1 (stereo not given) | 7.11 | 6.7% | 0.702 | > 20.6
COc1ccc(N2C(=O)CN=C2Nc2nc(C)cc(C)n2)cc1 | 8.39 | -10% | 4.62 | > 20.6

SMILES | activity change, negative = inhibition [1] [%] | activity change, negative = inhibition [2] | activity, negative = inhibition [3] [%] | Potency [4] [µM]
CCOC(=O)c1c(C)n(C)c2ccc(O)c(S(=O)(=O)c3ccccc3)c12 | -9.19 | 2.35% | 11.2 | > 20.6
CCCCc1nc(NCCN2CCOCC2)c(C#N)c2c1COC(C)(C)C2 | -15.7 | 13.3% | 1.05 | > 20.6
COc1ccc(OC)c(C2C(C(=O)c3sc(C)nc3C)=C(O)C(=O)N2CCN2CCOCC2)c1 (stereo not given) | 4.44 | 16.6% | -1.07 | > 20.6
COc1cccc(-c2nnc3sc(-c4ccco4)nn23)c1 | -6.59 | 7.27% | -1.01 | > 20.6
CCOC(=O)c1cc2c(=O)n3ccccc3nc2n(Cc2ccccc2Cl)c1=N | -18.6 | 1.14% | 2.43 | > 20.6
Oc1ccc2c(c1)C1CCCC1(N1CCOCC1)O2 (stereo not given) | -13.6 | 16.1% | 2.31 | > 20.6
Clc1ccc(-n2ncc3c(NCc4ccco4)ncnc32)cc1 | -19.6 | 1.57% | -20.9 | > 20.6
COc1ccc(C2=CC(c3cccc(OC)c3)n3nnnc3N2)cc1 (stereo not given) | -24.4 | 1.4% | -2.84 | > 20.6
Cn1c(=O)c2c(nc(NCCCO)n2Cc2cccc(C(F)(F)F)c2)n(C)c1=O | 8.4 | 7.97% | -3.72 | > 20.6
Nc1nnnn1/N=C/c1cccc(Oc2ccccc2)c1 | -4.47 | -18.6% | 10.9 | > 20.6
CCc1cc2c(=O)c(-c3cscn3)coc2c(CN(C)C)c1O | 26.5 | -7.56% | 10.5 | > 20.6
CC(C)CN1C(=O)NC(NC(=O)c2cccnc2)(C(F)(F)F)C1=O (stereo not given) | -6.13 | 3.51% | -1.02 | > 20.6
O=C1CCC(=O)N1c1nc2nc(-c3ccccc3)cc(-c3ccccc3)n2n1 | -12.9 | 6.64% | -1.33 | > 20.6
CCCOc1ccc(N2C(=O)CC(N(CCC)C(=O)CCC(=O)O)C2=O)cc1 (stereo not given) | 3.59 | 18.7% | 6.31 | > 20.6
CSc1nc2sc3c(c2c(=O)[nH]1)CCC(C)C3 (stereo not given) | 7 | -2.6% | 8.48 | > 20.6
CN(C)CC(O)COc1ccc(C(C)(C)c2ccc(OCC(O)CN(C)C)cc2)cc1 (stereo not given) | -0.00757 | 1.57% | -4.4 | > 20.6
CCCCOC(=O)CCc1nc2ccccc2[nH]1 | 5.71 | -0.459% | 6.02 | > 20.6
COc1ccc(-n2ncc3c(NCCCn4ccnc4)ncnc32)cc1 | -7.88 | -15.7% | -5.95 | > 20.6
Cc1ccccc1N1C(=O)C2ON(c3ccccc3)C(c3cccnc3)C2C1=O (stereo not given) | -2.7 | -0.971% | -4.14 | > 20.6
Cc1c(C)[n+](=O)c2c(n1[O-])CCC2 | 0.615 | -5.07% | -0.102 | > 20.6
CCOC(=O)CSc1nc2sc3c(c2c(=O)[nH]1)CC(C)(C)OC3 | 6.27 | 6.58% | 4.32 | > 20.6
Cc1[nH]c2ccc(F)cc2c(=O)c1SC(F)(F)C(F)C(F)(F)F (stereo not given) | -31.7 | 10.1% | -1.13 | > 20.6
CC(C)(C)NC(=O)/C=N/O | 10.5 | 23.2% | 3.21 | > 20.6
CCOc1ccccc1N1CCN(c2nc3ccccc3nc2C(C#N)C(=O)OC)CC1 (stereo not given) | -24.3 | -106% (active) | -16.5 | > 20.6
Cc1nc(=O)c(-c2ccccc2)c(C)n1-c1ccc(S(N)(=O)=O)cc1 | 7.15 | -1.07% | 7.76 | > 20.6
